# For part of these data: Measured potencies and affinities stand elsewhere.
# How the values were obtained:
# Parameters in all cases: scale not given: direction of the effect not stated beside the values
# [1] = target: Protein translocase subunit SecA (Escherichia coli (strain K12)) (UniProt P10408); assay: Assay to Identify E. coli SecA ATPase Inhibitors; assay type: functional; conditions: 30 µM
# [2] = target: T1, Ubiquitin-activating enzyme e1, putative (Leishmania donovani (strain BPK282A1)) (UniProt E9BSI1); assay: Leishmania donovani Ubiquitin Activating Enzyme (LdE1); assay type: functional; conditions: 30 µM
# T1 sequence (whole entry): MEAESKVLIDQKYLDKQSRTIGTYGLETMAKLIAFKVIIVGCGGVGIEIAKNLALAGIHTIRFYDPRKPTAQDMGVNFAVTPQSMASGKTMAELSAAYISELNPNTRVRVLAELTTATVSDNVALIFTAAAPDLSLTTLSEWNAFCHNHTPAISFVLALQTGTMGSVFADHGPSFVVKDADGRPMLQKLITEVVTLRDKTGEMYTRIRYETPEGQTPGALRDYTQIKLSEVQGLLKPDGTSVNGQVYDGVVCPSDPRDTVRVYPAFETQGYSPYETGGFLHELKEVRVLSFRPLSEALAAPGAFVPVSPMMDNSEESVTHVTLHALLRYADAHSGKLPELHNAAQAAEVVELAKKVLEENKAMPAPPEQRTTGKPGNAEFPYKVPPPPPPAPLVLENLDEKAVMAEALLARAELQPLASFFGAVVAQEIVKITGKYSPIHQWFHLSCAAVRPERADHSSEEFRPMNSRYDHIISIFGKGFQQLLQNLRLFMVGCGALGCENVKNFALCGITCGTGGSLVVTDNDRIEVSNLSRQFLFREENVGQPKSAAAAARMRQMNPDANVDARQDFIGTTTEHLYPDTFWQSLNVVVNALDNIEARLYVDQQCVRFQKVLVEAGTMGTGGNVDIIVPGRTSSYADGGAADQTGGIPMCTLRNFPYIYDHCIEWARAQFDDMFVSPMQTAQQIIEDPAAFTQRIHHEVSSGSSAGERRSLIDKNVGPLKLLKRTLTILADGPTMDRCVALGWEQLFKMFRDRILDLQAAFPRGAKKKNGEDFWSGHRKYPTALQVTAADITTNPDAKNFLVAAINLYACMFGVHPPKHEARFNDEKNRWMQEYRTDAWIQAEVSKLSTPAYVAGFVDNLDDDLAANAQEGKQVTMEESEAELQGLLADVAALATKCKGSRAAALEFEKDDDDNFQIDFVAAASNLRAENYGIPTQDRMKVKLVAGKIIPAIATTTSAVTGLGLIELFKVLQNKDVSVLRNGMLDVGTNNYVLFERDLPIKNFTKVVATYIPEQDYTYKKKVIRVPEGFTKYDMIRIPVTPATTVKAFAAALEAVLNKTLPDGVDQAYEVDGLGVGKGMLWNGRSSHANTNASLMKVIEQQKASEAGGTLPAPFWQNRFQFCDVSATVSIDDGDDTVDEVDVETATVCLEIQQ
# [3] = target: Sialic acid-binding Ig-like lectin 9 (Homo sapiens) (UniProt Q9Y336); assay: Hs-Siglec9 ALPHAscreen SOP 20170721; conditions: 10 µM
# [4] = tested on: Trypanosoma cruzi; assay: Trypanosoma cruzi phosphomannomutase and mannose-1-phosphate guanylyltransferase assay; assay type: functional; conditions: 10 µM
# [5] = target: T2, Arginase-2, mitochondrial (Homo sapiens) (UniProt P78540); assay: in vitro enzyme assay to detect the production of urea directly proportional to the activity of Arginase II; assay type: functional; conditions: 33.3 µM; note: in the data most compounds retested in dose-response had high values
# T2 sequence (whole entry): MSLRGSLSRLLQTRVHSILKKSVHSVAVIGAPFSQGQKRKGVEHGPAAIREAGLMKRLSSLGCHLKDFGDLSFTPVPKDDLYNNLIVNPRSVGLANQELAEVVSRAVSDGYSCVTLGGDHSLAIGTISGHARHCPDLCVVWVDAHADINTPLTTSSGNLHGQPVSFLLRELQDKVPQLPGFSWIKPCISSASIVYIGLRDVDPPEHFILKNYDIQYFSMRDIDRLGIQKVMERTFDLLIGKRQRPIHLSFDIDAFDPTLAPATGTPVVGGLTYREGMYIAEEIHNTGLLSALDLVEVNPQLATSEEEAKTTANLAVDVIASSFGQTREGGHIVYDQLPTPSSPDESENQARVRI
# [6] = target: T3, Proteasome subunit beta (Trypanosoma cruzi) (UniProt O96673); assay: Trypanosoma cruzi proteasome chymotrypsin-like activity (TcProtChymo) assay.; note: in the data most compounds retested in dose-response had high values; assay type: functional; conditions: 9.37 µM
# T3 sequence (whole entry): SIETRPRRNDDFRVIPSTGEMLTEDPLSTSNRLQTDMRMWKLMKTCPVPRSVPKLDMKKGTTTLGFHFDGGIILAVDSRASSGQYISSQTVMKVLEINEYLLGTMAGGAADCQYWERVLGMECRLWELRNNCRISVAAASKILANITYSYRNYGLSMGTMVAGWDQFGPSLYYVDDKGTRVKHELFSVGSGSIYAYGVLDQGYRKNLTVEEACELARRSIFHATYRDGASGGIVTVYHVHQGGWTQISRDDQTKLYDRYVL
# [7] = species: Homo sapiens; assay: To identify inhibition of the IFN signalling (Jak-Stat) pathway via expression of an eGFP reporter gene under the control of an IFN-stimulated response element (ISRE) containing MxA promoter.; assay type: functional; conditions: 30 µM
# [8] = target: T4, Tyrosyl-tRNA synthetase, putative (Trypanosoma cruzi (strain CL Brener)) (UniProt Q4DSP6); assay: Trypanosoma cruzi tyrosyl tRNA synthetase (TcYRS) _High Tyrosine SOP; assay type: functional; conditions: 30 µM; note: in the data most compounds retested in dose-response had high values
# T4 sequence (whole entry): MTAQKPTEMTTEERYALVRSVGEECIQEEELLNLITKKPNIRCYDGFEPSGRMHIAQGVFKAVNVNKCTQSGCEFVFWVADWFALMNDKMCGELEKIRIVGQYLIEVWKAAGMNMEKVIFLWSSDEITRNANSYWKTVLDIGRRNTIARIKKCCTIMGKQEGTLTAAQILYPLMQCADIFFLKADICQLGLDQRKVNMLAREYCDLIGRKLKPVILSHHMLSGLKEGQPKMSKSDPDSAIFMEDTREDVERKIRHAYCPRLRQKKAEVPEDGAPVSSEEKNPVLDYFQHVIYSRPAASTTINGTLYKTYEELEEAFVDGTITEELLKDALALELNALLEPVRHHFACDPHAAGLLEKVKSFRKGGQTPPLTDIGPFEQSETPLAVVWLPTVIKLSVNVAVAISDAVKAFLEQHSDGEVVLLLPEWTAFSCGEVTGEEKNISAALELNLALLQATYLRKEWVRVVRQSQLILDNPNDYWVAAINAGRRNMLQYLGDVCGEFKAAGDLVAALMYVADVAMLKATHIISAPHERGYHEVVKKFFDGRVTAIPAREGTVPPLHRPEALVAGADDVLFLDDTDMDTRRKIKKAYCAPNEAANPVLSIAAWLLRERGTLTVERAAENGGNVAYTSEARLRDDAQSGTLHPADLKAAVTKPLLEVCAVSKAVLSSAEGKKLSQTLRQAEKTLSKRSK
# [9] = target: T4, Tyrosyl-tRNA synthetase, putative (Trypanosoma cruzi (strain CL Brener)); assay: Trypanosoma cruzi tyrosyl tRNA synthetase (TcYRS) SOP; assay type: functional; conditions: 30 µM
# [10] = target: Chromo domain-containing protein 1 (Saccharomyces cerevisiae (strain ATCC 204508 / S288c) (Baker's yeast)) (UniProt P32657); assay: ScCHD-1 Enzyme Inhibition Assay; assay type: functional; conditions: 30 µM; note: in the data most compounds retested in dose-response had high values
# Chromo domain-containing protein 1 (Saccharomyces cerevisiae (strain ATCC 204508 / S288c) (Baker's yeast)), sequence (P32657 whole entry, the tested form may be a part): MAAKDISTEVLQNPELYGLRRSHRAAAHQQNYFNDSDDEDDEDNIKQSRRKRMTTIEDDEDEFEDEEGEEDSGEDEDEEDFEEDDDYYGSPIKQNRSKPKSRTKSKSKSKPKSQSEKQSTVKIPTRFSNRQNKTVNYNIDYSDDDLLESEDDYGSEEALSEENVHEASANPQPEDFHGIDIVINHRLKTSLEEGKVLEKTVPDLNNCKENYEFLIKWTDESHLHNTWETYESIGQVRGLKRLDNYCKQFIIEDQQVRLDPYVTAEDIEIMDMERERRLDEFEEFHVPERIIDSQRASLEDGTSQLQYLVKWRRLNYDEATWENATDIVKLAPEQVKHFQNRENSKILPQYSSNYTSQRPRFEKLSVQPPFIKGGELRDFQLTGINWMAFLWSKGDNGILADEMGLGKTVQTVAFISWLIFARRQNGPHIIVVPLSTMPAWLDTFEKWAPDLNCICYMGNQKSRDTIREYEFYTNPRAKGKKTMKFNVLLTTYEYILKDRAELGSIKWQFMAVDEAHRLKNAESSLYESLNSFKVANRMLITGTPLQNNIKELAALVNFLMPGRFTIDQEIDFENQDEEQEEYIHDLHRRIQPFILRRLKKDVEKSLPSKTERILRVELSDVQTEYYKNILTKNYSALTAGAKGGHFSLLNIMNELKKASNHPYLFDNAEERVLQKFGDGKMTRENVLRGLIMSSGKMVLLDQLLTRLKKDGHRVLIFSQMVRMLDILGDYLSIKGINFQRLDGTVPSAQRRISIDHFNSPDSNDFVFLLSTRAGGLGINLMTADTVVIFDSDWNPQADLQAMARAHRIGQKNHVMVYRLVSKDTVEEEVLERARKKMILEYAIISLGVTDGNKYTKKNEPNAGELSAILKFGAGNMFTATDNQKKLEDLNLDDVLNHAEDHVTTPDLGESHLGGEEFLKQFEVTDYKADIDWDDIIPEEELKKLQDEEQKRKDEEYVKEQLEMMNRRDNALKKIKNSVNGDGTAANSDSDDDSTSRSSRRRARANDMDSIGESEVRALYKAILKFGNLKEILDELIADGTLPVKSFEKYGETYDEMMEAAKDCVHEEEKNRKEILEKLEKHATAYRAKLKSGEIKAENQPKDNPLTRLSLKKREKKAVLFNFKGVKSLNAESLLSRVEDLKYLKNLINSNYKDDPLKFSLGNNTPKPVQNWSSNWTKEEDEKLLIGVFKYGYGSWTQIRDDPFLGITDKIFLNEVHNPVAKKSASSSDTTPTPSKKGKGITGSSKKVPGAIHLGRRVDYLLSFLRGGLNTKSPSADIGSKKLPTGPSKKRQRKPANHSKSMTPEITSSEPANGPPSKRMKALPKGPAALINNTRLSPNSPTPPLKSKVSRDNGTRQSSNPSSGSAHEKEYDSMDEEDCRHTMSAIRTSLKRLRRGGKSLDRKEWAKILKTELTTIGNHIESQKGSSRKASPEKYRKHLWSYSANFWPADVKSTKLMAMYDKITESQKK
# Sialic acid-binding Ig-like lectin 9 (Homo sapiens), sequence (Q9Y336 whole entry): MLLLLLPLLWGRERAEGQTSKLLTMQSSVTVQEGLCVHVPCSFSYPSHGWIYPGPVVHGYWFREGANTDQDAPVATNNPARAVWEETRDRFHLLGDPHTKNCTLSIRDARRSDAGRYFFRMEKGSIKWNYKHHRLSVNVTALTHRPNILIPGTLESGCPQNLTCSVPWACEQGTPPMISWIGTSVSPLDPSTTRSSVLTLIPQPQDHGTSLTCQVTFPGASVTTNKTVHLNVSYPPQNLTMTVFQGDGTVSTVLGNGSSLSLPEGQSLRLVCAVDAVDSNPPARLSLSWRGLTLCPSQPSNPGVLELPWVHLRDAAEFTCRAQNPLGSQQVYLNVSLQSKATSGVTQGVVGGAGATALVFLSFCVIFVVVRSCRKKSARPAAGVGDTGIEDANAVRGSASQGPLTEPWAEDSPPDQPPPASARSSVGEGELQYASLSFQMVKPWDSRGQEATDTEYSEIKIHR
# Protein translocase subunit SecA (Escherichia coli (strain K12)), sequence (P10408 whole entry): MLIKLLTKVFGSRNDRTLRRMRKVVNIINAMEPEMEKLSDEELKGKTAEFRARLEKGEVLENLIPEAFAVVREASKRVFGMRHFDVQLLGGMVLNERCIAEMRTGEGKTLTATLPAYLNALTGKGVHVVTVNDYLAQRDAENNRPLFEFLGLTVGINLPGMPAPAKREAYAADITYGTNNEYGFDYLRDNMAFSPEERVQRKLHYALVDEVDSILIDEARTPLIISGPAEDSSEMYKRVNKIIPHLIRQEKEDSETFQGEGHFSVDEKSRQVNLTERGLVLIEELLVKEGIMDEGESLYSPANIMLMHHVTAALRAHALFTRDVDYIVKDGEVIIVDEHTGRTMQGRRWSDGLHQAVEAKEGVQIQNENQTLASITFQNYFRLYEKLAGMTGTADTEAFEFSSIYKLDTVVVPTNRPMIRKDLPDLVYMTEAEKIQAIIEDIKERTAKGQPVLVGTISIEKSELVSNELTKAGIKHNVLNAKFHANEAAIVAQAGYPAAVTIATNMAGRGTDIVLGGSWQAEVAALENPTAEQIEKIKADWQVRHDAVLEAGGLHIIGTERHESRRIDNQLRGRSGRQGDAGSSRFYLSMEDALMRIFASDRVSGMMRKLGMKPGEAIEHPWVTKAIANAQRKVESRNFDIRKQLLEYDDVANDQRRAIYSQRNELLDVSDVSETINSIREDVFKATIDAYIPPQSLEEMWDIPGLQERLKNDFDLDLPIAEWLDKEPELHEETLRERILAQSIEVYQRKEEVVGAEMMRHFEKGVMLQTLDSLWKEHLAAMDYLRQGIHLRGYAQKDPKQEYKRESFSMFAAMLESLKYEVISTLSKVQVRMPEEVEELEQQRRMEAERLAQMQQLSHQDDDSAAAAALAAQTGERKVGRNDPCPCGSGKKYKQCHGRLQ
Compound,Percent Effect [1] [%],Percent Effect [2] [%],Percent Effect [3] [%],Percent Effect [4] [%],Percent Effect [5] [%],Percent Effect [6] [%],Percent Effect [7] [%],Percent Effect [8] [%],Percent Effect [9] [%],Percent Effect [10] [%]
COCCN1C[C@@H]2CN(C(=O)[C@H]3CCCO3)C[C@@H]2C1=O,0.0627,16.9,-1.76,-6.38,3.65,24.5,7.75,7.73,12.5,-7.63
CNc1cc(C2CCCN2C(=O)c2ccc3oc(=O)n(C)c3c2)ccn1 (stereo not given),-1.24,14.7,1.42,-3.94,-1.33,11.3,-1.54,0,7.5,-22.1
O=C1NCCN(CC2CC2)C12CCN(Cc1ccco1)CC2,-2.83,9.09,-15.9,-9.45,2.83,18.8,10.4,2.63,-2.56,-3.23
Cn1cc(CN2CCC3(CC2)CC(c2ccncc2)C(=O)N3)cn1 (stereo not given),-3,6.49,-3.92,-5.36,2.02,16.7,-2.28,3.68,10.3,-1.42
Cc1ccc(-c2nc(CN3CCCC(Cn4cncn4)C3)no2)cc1 (stereo not given),-6.21,-2.6,0.0125,-0.373,-3.48,0.351,25.7,1.96,0,9.47
O=C1N(CC2CC2)CCC12CCN(c1ncccn1)CC2,2.77,16.9,-4.8,-3,2.74,16.7,12.4,6.76,10,-10.6
COC(=O)CC(c1ccccc1)c1oc(C)cc(=O)c1O (stereo not given),-10.4,0,4.84,-5.33,-1.75,1.71,6.47,1.6,0,-1.53
CCCc1nc(C)c(C(=O)NCCN2CCN(CC)CC2)s1,-3.24,0,11.4,0.56,-2.25,-1.23,5.53,6.86,9.41,3.6
CN1CCN(CCO)C(=O)C12CCN(Cc1ccsc1)CC2,-2.2,9.09,-2.51,-1.88,1.83,13.5,-2.12,3.87,12.5,-7.99
Cc1cccc(N2CCN(C(=O)Nc3cnn(CC(N)=O)c3)CC2)c1,0.381,20.5,-9.92,5.73,6.56,1.28,-6.7,4.31,25.3,-4.54
Cc1cccnc1CNCC1(O)CCCN(CC2CCCCC2)C1=O (stereo not given),-6.4,0,-1.52,-2.04,-3.85,3.25,1.47,7.98,17.1,0.826
CNC(=O)c1cc(S(=O)(=O)C(C)C)cs1,0.159,19.5,28.2,3.75,3.2,13.7,-6.32,6.76,20,-10.6
Cc1ccc(C(=O)NCCNc2ncccc2C#N)c(=O)[nH]1,-1.94,5.2,-3.54,-8.77,-15,15.3,17.6,6.86,7.06,-7.29
CCc1nc(CC(=O)N2CCCC2Cn2cccn2)cs1 (stereo not given),-2.88,2.67,6.12,0.402,4.43,6.19,-17.2,2.63,7.69,-10
COc1ccc(CN2CCC[C@@H]3CN(C(=O)c4ccco4)C[C@@H]32)cc1,-4.96,11.7,-12.3,-3.6,-4.05,17.6,3.21,3.68,10.3,0.299
Cc1[nH]nc(CCC(=O)N2CCCC(OCc3cccnc3)C2)c1C (stereo not given),-5.06,10.8,4.22,0.679,-0.35,2.91,27.8,6.92,17.1,-1.03
CCc1sc(-c2nnc(CNCCn3cc(C)cn3)o2)cc1C,-2.72,5.2,8.91,-6.34,4.71,1.93,10.2,4.9,7.06,-8.57
COc1c(C2CCCN2C(=O)c2cncnc2C)c(C)nn1C (stereo not given),0.687,20.8,0.3,-7.46,-3.48,18.8,21.6,3.92,9.41,-6.48
CN(C)CC(=O)N1CCC2(CC1)COC(COc1ccccn1)C2 (stereo not given),-4.97,6.49,-5.49,2.82,-4.86,12.3,-11.4,5.79,12.8,-0.892
CC(CC#N)NC(=O)c1cc(Br)c2c(c1)OCCO2 (stereo not given),-2.19,-5.33,-0.459,-4.22,3.1,-1.61,7.62,0.526,2.56,-4.98
CN(C)C[C@@H]1C[C@@H]2CN(C(=O)c3ccoc3)CC[C@@H]2N1CC1CC1,-7.24,11.7,1.31,-6.19,0.913,0.429,11.2,-4.83,-2.5,-4.24
CC(C)c1nc(C2CCCN2CC(=O)Nc2nncs2)no1 (stereo not given),-6.03,16,8.36,0.402,-1.33,5.17,7.39,5.79,15.4,23.5
Cc1ncncc1C(=O)Nc1cnn(CC(=O)NC2CCCC2)c1,-3.38,20,2.3,2.96,-0.443,10.8,8.96,1.06,12.5,-20.3
Cn1cc(C(=O)N2CCC(Cc3nccs3)CC2)cn1,0.12,6.67,-7.82,-4.54,-1.33,6.73,15,4.23,0,-28.5
